Lamin A splicing – changes lamin A minigene splicing in HeLa cells; AID 1487; Potency, µM (top dose mostly 46.1 µM), for inactives: at the top dose ratio change, negative = inhibition, usual class: inhibitors; HeLa LMNA splicing GFP/RFP minigene ratio, 48 h; 0.01% of 200,000 active; active = well fitted inhibition curve with a large enough effect in the signal ratio, with a control signal flat, not every such curve was filed as active; inconclusive = small, poorly fitted or top-dose-only effect, or effect the other way, or a change in a side signal; the % refers to the signal ratio; also: % is scaled to controls: 0 for no effect and ±100 for the full control effect
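Read-out is the ratio of GFP to DsRed2 object intensity, acquired by 488 nm laser-scanning cytometry on HeLa lamin A-EGFP minigene reporter cells. Compound incubation 48 hrs at 37 °C in Opti-MEM with 2% FBS; DMSO 0.5% final.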
NPSR antag – blocks cAMP signaling of the human neuropeptide S receptor; Q6W5P4; CHO-NPSR cells, cAMP TR-FRET, antagonist mode; AID 1461; 1% of 220,000 active; Potency, µM (doses to about 38.3 µM), without a hit: at the highest dose activity change, negative = inhibition, hits mostly inhibitors; also: % is scaled to controls: 0 for no effect and ±100 for the full control effect; nearly all actives have a fitted effect of over 50% in size
Target sequence (Q6W5P4 whole entry, looked up): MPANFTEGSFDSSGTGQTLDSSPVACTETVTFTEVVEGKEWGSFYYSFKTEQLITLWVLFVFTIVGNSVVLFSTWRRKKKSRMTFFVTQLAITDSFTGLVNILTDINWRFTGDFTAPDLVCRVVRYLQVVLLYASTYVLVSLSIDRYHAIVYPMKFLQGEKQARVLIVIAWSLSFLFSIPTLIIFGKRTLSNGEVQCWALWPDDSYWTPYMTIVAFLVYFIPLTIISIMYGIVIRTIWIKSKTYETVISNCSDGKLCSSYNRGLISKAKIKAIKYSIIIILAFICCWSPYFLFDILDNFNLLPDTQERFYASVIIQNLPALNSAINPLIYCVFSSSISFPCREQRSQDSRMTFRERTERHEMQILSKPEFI
Epigenetic derep – derepresses silenced GFP reporter in murine cells | murine LDR cells, GFP reporter derepression, 30 h | Potency, µM (highest dose often 53.9 µM), inactives show top-dose GFP activation, usual class: activators | 0.2% of 280,000 active; also: % of control where 0% means no effect; nearly all actives have a fitted effect of over 60% in size
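GFP-positive cell count by laser-scanning cytometry (objects 20–120 um) after 30 h, 37 C compound exposure of murine LDR cells; reporter is CMV-GFP integrated at a silenced locus, inducible by HDAC or DNMT inhibitors.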
HTT aggregate – reduces HttQ103-GFP aggregates in PC12 cells | Potency, µM (top dose mostly 46.1 µM), without a hit: top-dose activity change, negative = inhibition, most hits filed as inhibitors | 1.1% of 220,000 active | PC12 HttQ103-GFP aggregates, Acumen cytometry, 40 h; also: % is scaled to controls: 0 for no effect and ±100 for the full control effect; nearly all actives have a fitted effect of over 60% in size
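Aggregate formation scored by laser-scanning cytometer (488 excitation, 500–530 emission) in lysed PC12 cells expressing Q103-GFP after 100 nM tebufenozide induction; library tested in dose series, with ATPLite reagent added in the multiplex.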
HTT cytoprotect – protects HTT-Q103 PC12 cells, measured by ATP; PC12 HTT-Q103 induced, cytoprotection, ATP luminescence, 40 h; Potency, µM (doses to about 56.4 µM), without a hit: cytoprotection (ATP increase), most hits filed as activators; 0.14% of 230,000 active; also: % of control where 0% means no effect; nearly all actives have a fitted effect of over 45% in size
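Compounds were screened for protection of PC12 cells against cell death after tebufenozide induction (100 nM final) of mutant Huntingtin exon 1 (Q103) fused to GFP.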
* hit, by the source's call; ? = inconclusive; . = not tested or not shown; [ ] = another dose, or the depositor's remark. Compounds with a hit are over-represented: about 1.5% of the library has one in this group of screens. Unless noted, calls follow the shape of the dose curve; as a rule, active = well fitted curve in the direction sought with a large enough effect; inconclusive = small, poorly fitted or top-dose-only effect, or another doubt; inactive = no such curve, though single readings can be large; an effect the other way counts as inactive or inconclusive. Potency is read from the fitted curve at half-maximal effect.

SMILES	Lamin A splicing	NPSR antag	Epigenetic derep	HTT aggregate	HTT cytoprotect
C[C@@H](C(=O)Nc1ccc2ccccc2c1)[C@@H]1C[C@@]1(C)[C@@H](NC(=O)c1ccncc1Cl)c1ccccc1	.	.	3%	.	-12%
COc1ccc(NC(=O)Nc2nc(C)cc(C)n2)c(OC)c1	.	7%	-2%	28µM*	.
OCCCSCCO	.	.	.	.	-17%[10 µM]
CC(=O)N1CC(=O)N=C1SCC(=O)Nc1nc(-c2ccccc2)c(-c2ccccc2)s1	?	10µM*	4%	?	4%[10 µM]
Cc1nnc(SCC(=O)Nc2ccc(N(C)C)cc2)[nH]c1=O	.	.	3%	.	.
Cc1ccc2[nH]c3c(N4CCN(Cc5ccccc5)CC4)ncnc3c2c1	?	13µM*	-1%	?	-102%
C=CCc1cccc(/C=N/NC(=O)CNc2ccccc2)c1O	?	1%[46.1 µM]	0%	11µM*	-73%
COCCNC(=O)CCCn1c(SCC(=O)NCc2ccc(C)cc2)nc2c(sc3ccccc32)c1=O	.	.	-1%	.	.
O=C1CC(c2ccccc2)Cc2nc3nc(C(F)(F)F)nn3cc21 (configuration not stated)	1%	15%[46.1 µM]	7%	13µM*	-7%
CN(C)Cc1ccccc1-c1nccc(NCc2cccs2)n1	13%	.	0%	.	9%
COc1ccc(-n2c(C)cc(C(=O)CSc3ccc(NC(C)=O)cc3)c2C)cc1	?	-30%	1%	13µM*	-9%[10 µM]
Cc1cc(NC(=O)N(C)CCc2c(C)nn(C)c2C)ccc1Br	-9%[46 µM]	.	-1%	.	.
S=c1[nH]nc(-c2cc3c(s2)-c2ccccc2CC3)o1	-7%	10µM*	3%	1%	18%[10 µM]
Cc1cc(=O)c2c(O)c3c(O)cc(O)c4c5c(O)cc(O)c6c(O)c7c(=O)cc(C)c8c1c2c(c34)c(c65)c78	.	.	5%	.	-96%
CC1CCN(S(=O)(=O)c2ccc3c(c2)C(=NO)c2cc(S(=O)(=O)N4CCC(C)CC4)ccc2-3)CC1	381%	0.5µM*	-1%	3.2µM*	-92%
COc1cc(O)c2c(O)c3c(c4c2c1[C@@]1(C4)C(C)=CCCC1(C)C)[C@H](O)[C@@]1(O)CC(=O)C(C(N)=O)=C(O)[C@]1(O)C3=O	.	.	.	.	-6%[10 µM]
CCN1C(=S)SC(=O)C1=C1C=C(C)N(CCOC)C(C)=C1	?	?	8%	-10%	-34%
O[C@H](C[C@@H]1CCCCN1)c1ccc2c(c1)oc1ccccc12	.	.	.	.	5%[10 µM]
Cc1ccc(-c2nnc3ccccc3c2C(=O)Nc2ccc(C)c(F)c2)cc1	.	.	5%	.	.
Cc1ccc(-c2cnc3n2CCCCC3)cc1	-17%[46 µM]	7%	-2%	2%	-3%[10 µM]
C[C@@H](c1ccccc1)N1C(=O)[C@@H]2[C@H]3C(=CC[C@H]2C1=O)C(=O)[C@H]1O[C@H]1[C@H]3O	.	.	1%[10.1 µM]	.	-4%[10 µM]
CO/N=C/c1ccc(N2CCN(C(=O)c3ccc(F)cc3)CC2)c([N+](=O)[O-])c1	?	-10%[46.1 µM]	0%	13µM*	8%[10 µM]
CCOC(=O)c1cc(CC)sc1NC(=O)C1CC(=O)NN1Cc1ccccc1 (configuration not stated)	0%	-13%[46.1 µM]	-1%	10µM*	0%[10 µM]
Cc1noc(C)c1C(=O)N1CCC2(CC1)CCN(c1ccncc1)CC2	.	.	.	.	-33%
CC(C)=NO[C@@H](C)CN1CCCCc2nc(C)c(C)cc21	.	.	0%[10.1 µM]	.	0%[10 µM]
SMILES	Lamin A splicing	NPSR antag	Epigenetic derep	HTT aggregate	HTT cytoprotect
CC(C)(C)CC(C)(C)c1ccc(OCCOCC[N+](C)(C)Cc2ccccc2)cc1	.	.	0%	28µM*	-227%
O=c1c2ccccc2sc2nc(C3CCCCC3)n(Cc3ccco3)c(=O)c12	?	10µM*	-1%	0%	-9%[0.074 µM]
Cc1nn(CCc2nn[nH]n2)c2nc(-c3ccc(C4CCCCC4)cc3)cc(C(F)(F)F)c12	.	13µM*	-2%	21%	-26%[10 µM]
O=[N+]([O-])c1ccc(N=Nc2ccc(O)cc2O)cc1	?	10µM*	-8%	1.3µM*	-147%
O=C1CC(=O)N(CCc2ccccc2)C(=O)N1CCc1ccccc1	-5%	-13%[46.1 µM]	-2%	0.4µM*	-9%[0.074 µM]
CCC/C=N/NC(=O)c1cc(Br)ccc1O	-6%	12%	-3%	16µM*	23%[10 µM]
CC(C)c1ccc(-c2c(C#N)c(N)nc(SCC(=O)N3CCCCC3)c2C#N)cc1	4%	10µM*	-3%	-3%	-44%
COc1ccc2c(c1)Cc1sc(NC(=O)c3ccc(Cl)cc3)nc1-2	.	.	2%	.	.
CCN(CC)P(=O)(Nc1ccccc1Br)c1ccc(N(C)C)cc1NC(=O)c1ccco1 (configuration not stated)	4%[46 µM]	7.9µM*	1%	-24%	6%
CCc1c(O)nc(SCC(=O)Nc2ccccc2)n(-c2ccccc2)c1=O	-5%	-8%[46.1 µM]	-5%	-4%	-14%
Cc1cc(N/N=C/c2ccc([N+](=O)[O-])o2)nc2ccccc12	.	-17%	6.3µM*	?	12%
O=C(c1ccc(S(=O)(=O)Cc2cc(F)ccc2F)c([N+](=O)[O-])c1)N1CCCC1	.	3%	-1%	16µM*	-81%
O=C(CN1CCCc2ccccc21)N/N=C/c1ccccc1	-7%	-16%	0%	4%	-5%[10 µM]
COc1ccc(O[C@H]2C=C[C@@H](c3ccccc3)O[C@H]2COC(=O)CC/C(C)=N\O[C@@H](C)c2cc(-c3c(C)cc(C)cc3C)no2)cc1	.	.	1%[10.1 µM]	.	?
Cc1ccc(O)c(C(=O)c2cnn(C(=O)Cc3csc(C)n3)c2)c1	14%	5%[46.1 µM]	0%	22µM*	17%[10 µM]
O=C1NCCN1c1ncc([N+](=O)[O-])s1	-15%	.	5%[16.9 µM]	2%[20.6 µM]	0.089µM*
O=C(Nc1nc(-c2cccs2)cs1)c1cccc(S(=O)(=O)N2CCCCCC2)c1	?	10µM*	-1%	?	-6%[10 µM]
CC(=O)O[C@@]12CO[C@@H]1C[C@H](O)[C@@]1(C)C(=O)[C@H](O)C3=C(C)[C@@H](OC(=O)C(O)[C@@H](NC(=O)OC(C)(C)C)c4ccccc4)C[C@@](O)([C@@H](OC(=O)c4ccccc4)[C@H]21)C3(C)C (some centres not stated)	.	.	.	1%	-59%
O=C(N/N=C/c1cc(Br)ccc1O)C(=O)Nc1ccccc1OC(F)(F)C(F)F	?	?	4%	8.9µM*	-46%
CC(NC(=O)CSc1nnc(-c2cccc(S(=O)(=O)N3CCCCC3)c2)o1)C12CC3CC(CC(C3)C1)C2 (configuration not stated)	-2%	10µM*	0%	?	-43%
C=C(C)C(=O)OCC(C)O (configuration not stated)	.	.	.	.	-5%
Cc1cccc(/C=C/C(=O)c2cc(Br)ccc(=O)c2O)c1	?	10µM*	?	-3%	-13%
Cc1ccc(C)c(S(=O)(=O)NCc2cccnc2)c1	-6%	5%[46.1 µM]	-1%	-3%	13%[10 µM]
CN(Cc1ccccc1)c1ncnc2c1nnn2C	16%[46 µM]	.	1%	.	.
Cc1nc2ccccc2c(=O)n1-c1ccc(NC(=O)c2ccccc2[N+](=O)[O-])cc1	20%[46 µM]	.	1%	.	.

Screening data as filed in PubChem BioAssay.
